In all, about 33,000 sequences were measured (“E-score (-0.5 to 0.5)”: median about -0.053, highest 2% from about 0.37 on). The sample as a whole holds a higher share of the highest values than the screen did.

The assay concerns the target Hap1 (UniProt P0CE41). In words: PBM E-score (8-mer binding enrichment) (E-score (-0.5 to 0.5)); higher = stronger / more preferred TF binding. The following applies: protein concentration: 200 nM; construct: GST-DNA-binding domain. The method in brief: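 Universal all-10-mer Agilent arrays, double-stranded by primer extension on fresh or once-stripped slides, were probed with about 100-200 nM GST-tagged yeast transcription factors made by PURExpress. Fluorescent anti-GST detected bound protein, and masliner normalised the scans. E-scores from the Universal PBM Analysis Suite were given to each ungapped eight-base word pooled with its reverse complement.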
Chain of UniProt P0CE41 (P0CE41 whole entry, the tested form may be a part): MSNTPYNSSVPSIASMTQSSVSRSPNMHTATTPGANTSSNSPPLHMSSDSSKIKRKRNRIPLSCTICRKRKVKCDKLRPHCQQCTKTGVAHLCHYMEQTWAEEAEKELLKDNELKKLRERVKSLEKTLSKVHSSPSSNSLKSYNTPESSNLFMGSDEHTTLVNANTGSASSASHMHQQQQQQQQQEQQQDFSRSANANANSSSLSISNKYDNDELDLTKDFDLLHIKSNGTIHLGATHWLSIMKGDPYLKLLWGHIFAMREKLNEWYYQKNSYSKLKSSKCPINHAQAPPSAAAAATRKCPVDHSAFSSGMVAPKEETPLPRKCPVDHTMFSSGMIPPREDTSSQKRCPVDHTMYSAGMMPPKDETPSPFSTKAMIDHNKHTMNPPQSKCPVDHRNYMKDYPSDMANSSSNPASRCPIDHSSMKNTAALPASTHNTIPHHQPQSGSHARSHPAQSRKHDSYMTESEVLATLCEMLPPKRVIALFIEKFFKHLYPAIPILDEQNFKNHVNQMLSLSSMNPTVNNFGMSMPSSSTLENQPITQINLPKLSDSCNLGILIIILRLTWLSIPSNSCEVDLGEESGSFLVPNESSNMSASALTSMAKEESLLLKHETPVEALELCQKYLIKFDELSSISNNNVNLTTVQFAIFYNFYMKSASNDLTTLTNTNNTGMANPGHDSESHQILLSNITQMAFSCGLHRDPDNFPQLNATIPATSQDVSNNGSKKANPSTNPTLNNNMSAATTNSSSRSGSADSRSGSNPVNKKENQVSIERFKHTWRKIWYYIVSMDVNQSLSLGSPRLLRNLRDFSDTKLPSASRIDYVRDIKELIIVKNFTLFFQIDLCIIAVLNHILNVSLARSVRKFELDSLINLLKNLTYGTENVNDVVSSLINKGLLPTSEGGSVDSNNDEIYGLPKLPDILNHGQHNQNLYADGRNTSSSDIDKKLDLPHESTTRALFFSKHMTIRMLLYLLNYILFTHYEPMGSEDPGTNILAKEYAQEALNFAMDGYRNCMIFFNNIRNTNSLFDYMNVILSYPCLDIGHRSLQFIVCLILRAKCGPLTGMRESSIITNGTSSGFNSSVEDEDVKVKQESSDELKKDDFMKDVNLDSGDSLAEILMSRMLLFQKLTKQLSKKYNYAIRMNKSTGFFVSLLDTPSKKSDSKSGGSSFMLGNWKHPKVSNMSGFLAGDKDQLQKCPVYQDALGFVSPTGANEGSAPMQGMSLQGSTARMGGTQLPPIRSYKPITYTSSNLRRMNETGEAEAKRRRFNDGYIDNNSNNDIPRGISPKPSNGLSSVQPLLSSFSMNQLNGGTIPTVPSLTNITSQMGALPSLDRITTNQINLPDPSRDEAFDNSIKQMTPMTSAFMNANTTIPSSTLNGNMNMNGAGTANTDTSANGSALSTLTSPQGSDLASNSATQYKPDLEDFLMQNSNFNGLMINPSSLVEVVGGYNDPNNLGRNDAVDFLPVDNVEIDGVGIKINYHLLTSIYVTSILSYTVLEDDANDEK
In the case of GACGGGCC, the “PBM E-score” value is 0.142.

Turning to CCGATAGC, the “PBM E-score” value is 0.372.

For AGCCGGTC, the “PBM E-score” value was 0.0184.

On to CAATCTGA, for which the “PBM E-score” value was determined as -0.151.

Regarding GCCGGACA, the “PBM E-score” value was determined as 0.423.

In the case of CCCGACAA, the “PBM E-score” value is 0.311.

For CGTGTTTA, the “PBM E-score” value is 0.038.

Consider GGCCGAAC, for which the “PBM E-score” value turned out to be 0.37.

ACTTCCGC: the “PBM E-score” value is 0.249.

For AGATAGCC, the “PBM E-score” value was 0.0418.

Turning to ACAGCGCG, the “PBM E-score” value is 0.0018.

As for AGGACGAG, the “PBM E-score” value came out at -0.282.

For AGAAAAAG, the “PBM E-score” value is -0.0187.

Regarding GAATCCGA, the “PBM E-score” value was 0.307.

Turning to AAGCCTAT, the “PBM E-score” value is -0.101.

For CTCGGATA, the “PBM E-score” value came out at 0.371.

On to CGGCATTA, for which the “PBM E-score” value was determined as 0.459.

As to GCCTGGAA, the “PBM E-score” value is -0.233.

As for CAACTCCA, the “PBM E-score” value came to -0.0501.

In the case of ATTTTCCA, the “PBM E-score” value is -0.0537.

Take TCCGAGCA: the “PBM E-score” value is 0.402.

CGGCCTGA: the “PBM E-score” value was found to be 0.183.

Consider ACAAGAGC, for which the “PBM E-score” value is -0.109.

As for GCCTTTTA, the “PBM E-score” value was -0.0799.

As to CACGGAGA, the “PBM E-score” value was 0.365.

As for AATAGATA, the “PBM E-score” value is -0.00886.

Regarding CCGAGCCG, the “PBM E-score” value came out at 0.397.

Take ACGTCCGA: the “PBM E-score” value worked out at 0.386.

In the case of CGGACGAC, the “PBM E-score” value amounted to 0.371.

With ACGATAAG, the “PBM E-score” value is 0.245.

For ACCCGGAG, the “PBM E-score” value was determined as 0.423.

Consider ACCCGGCC, for which the “PBM E-score” value turned out to be 0.305.

For ACCGGTCG, the “PBM E-score” value came to 0.289.

As for CTGGTCAC, the “PBM E-score” value turned out to be -0.325.

Turning to CGGGGGTA, the “PBM E-score” value amounted to 0.425.

As to CATCCGTA, the “PBM E-score” value is 0.2.

On to TACGGACA, for which the “PBM E-score” value came out at 0.291.

As for CTTCCCAA, the “PBM E-score” value stood at -0.197.

As to GCGAGCGC, the “PBM E-score” value turned out to be 0.137.

Take GGACCGGA: the “PBM E-score” value is 0.406.

Consider GTTGCAAA, for which the “PBM E-score” value was -0.0687.

For the sequence ATTATCCA, the “PBM E-score” value was determined as -0.0526.

For the sequence ACTGCTAG, the “PBM E-score” value amounted to -0.267.

Regarding GGACTTAA, the “PBM E-score” value was found to be 0.443.

Turning to CGGCAATC, the “PBM E-score” value stood at 0.284.

Consider ACGAGAGC, for which the “PBM E-score” value stood at -0.0925.

In the case of GGCTCGGA, the “PBM E-score” value was determined as 0.344.

For GAGAATGC, the “PBM E-score” value was 0.0329.

For GGCATACC, the “PBM E-score” value came to 0.107.

In the case of GCCAGGAA, the “PBM E-score” value was -0.262.

As for ATTACCGC, the “PBM E-score” value is 0.274.

As for CCCGGAAC, the “PBM E-score” value was 0.31.

For the sequence ACTCGGAA, the “PBM E-score” value worked out at 0.344.

Regarding ACGGCCGT, the “PBM E-score” value is 0.373.

On to CAGTCCGA, for which the “PBM E-score” value was 0.366.

As for ATAAGAAG, the “PBM E-score” value was 0.0696.

Turning to GCCCTCGC, the “PBM E-score” value is -0.0401.

For ATACCGCG, the “PBM E-score” value stood at 0.21.

As for GGGGGATA, the “PBM E-score” value is 0.134.

For ATAGCCCG, the “PBM E-score” value was 0.173.

For CCTCGGAC, the “PBM E-score” value was 0.39.

As for ATCTCCGA, the “PBM E-score” value was found to be 0.486.

With GGCGAAAC, the “PBM E-score” value turned out to be 0.194.

On to CCGATTCC, for which the “PBM E-score” value turned out to be 0.405.

As for ACGGCCTG, the “PBM E-score” value was -0.0121.

Turning to CGCGGCCG, the “PBM E-score” value is 0.27.

As for AGCGGACA, the “PBM E-score” value was 0.326.

For the sequence CAGAAGCC, the “PBM E-score” value amounted to -0.0458.

On to TCTCCCAA, for which the “PBM E-score” value came to -0.0542.

Turning to CTGCCCGA, the “PBM E-score” value worked out at 0.202.

Consider AGGTCCAG, for which the “PBM E-score” value is -0.0779.

Consider CGGCTCTC, for which the “PBM E-score” value is 0.0925.

Regarding GGGGCCGA, the “PBM E-score” value amounted to 0.233.

Turning to AAAGGTGG, the “PBM E-score” value is -0.156.

As for AACAAAGC, the “PBM E-score” value was determined as -0.0164.

In the case of ACATTCCC, the “PBM E-score” value turned out to be 0.0549.

As to CCTCTTCC, the “PBM E-score” value turned out to be -0.0207.

With CTGTCCGA, the “PBM E-score” value is 0.317.

In the case of AAATCCAC, the “PBM E-score” value worked out at 0.0573.

As for GATCAGCC, the “PBM E-score” value is -0.11.

For the sequence CACCACGC, the “PBM E-score” value turned out to be -0.201.

As to AAAAGGTT, the “PBM E-score” value is -0.211.

ACCGACGG: the “PBM E-score” value was 0.38.

With AGATTTAC, the “PBM E-score” value is -0.103.

As to AACCCGGC, the “PBM E-score” value is 0.333.

Regarding AGACCGAC, the “PBM E-score” value came to 0.346.

As to AACGGACC, the “PBM E-score” value is 0.327.

As to CGGGACGA, the “PBM E-score” value is 0.0655.

Turning to AGGGTATA, the “PBM E-score” value came out at 0.254.

CATGCCGA: the “PBM E-score” value came out at 0.17.

For the sequence GATAGTGC, the “PBM E-score” value came out at -0.0408.

As for ACGTCCTG, the “PBM E-score” value was -0.211.

As for GATCGGAA, the “PBM E-score” value was 0.325.

With AGCCTCCA, the “PBM E-score” value was -0.219.

Turning to CCAGCACG, the “PBM E-score” value was determined as -0.13.

For AGCCGGCT, the “PBM E-score” value was 0.25.

Turning to CGCCGGTA, the “PBM E-score” value worked out at 0.345.

For the sequence AATCGCCC, the “PBM E-score” value was determined as 0.0407.

In the case of GCGGATTA, the “PBM E-score” value came out at 0.189.

TACCCGGA: the “PBM E-score” value is 0.38.

AACAGGCT: the “PBM E-score” value was found to be -0.152.

On to GATATATC, for which the “PBM E-score” value was found to be 0.373.

Take ACTAGACC: the “PBM E-score” value was 0.0797.

AACTTTCA: the “PBM E-score” value was -0.106.

AAAGCCCG: the “PBM E-score” value was 0.374.

In the case of ATAACCGC, the “PBM E-score” value is 0.157.

Regarding CCTCAAGG, the “PBM E-score” value is -0.168.

With GCGTCTAA, the “PBM E-score” value turned out to be -0.0983.

For TCTGTGAA, the “PBM E-score” value is -0.101.

For TCACCGGA, the “PBM E-score” value amounted to 0.373.

Consider AAATCCGT, for which the “PBM E-score” value stood at 0.396.

On to GCGGCAAA, for which the “PBM E-score” value is 0.202.

For CGGTCGTC, the “PBM E-score” value was 0.165.

On to TCGAAAAA, for which the “PBM E-score” value is 0.0162.

For the sequence ACCTCGGC, the “PBM E-score” value was determined as 0.377.

Turning to CCTGGTCC, the “PBM E-score” value worked out at 0.138.

For the sequence ACAGACGC, the “PBM E-score” value is -0.0711.

Turning to ATGCGGAG, the “PBM E-score” value was 0.222.
